# Screening results deposited in PubChem by National Center for Advancing Translational Sciences (NCATS).
# Shown are actives, neighbours in structure and some others; about 6.5% of the full set was active somewhere.
# HT1080NT lethal – kills 2HG-producing HT-1080-NT fibrosarcoma cells. actives 1.6% (n = 360,000). Potency, µM (series often up to 46.1 µM), without a hit: at the highest dose activity, negative = less viability, usual class: cytotoxic. HT-1080-NT fibrosarcoma viability, CellTiter-Glo ATP luminescence, 48 h. AID 686970;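 note: NT is the 2HG producing partner of a matched IDH1 knockdown line; potency is the fitted concentration of half-maximal effect; 0% = DMSO-treated cells and -100% = media-only wells without cells; nearly all actives have a fitted effect of over 55% in size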
#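 HT-1080-NT; 750 cells/well; 5% FBS RPMI; 48 h compound, 37 degrees C; CellTiter-Glo luminescence; curve fitting and curve-class assignment.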
# HT1080 IDH1KD tx – kills HT-1080 cells with IDH1 knockdown; actives 2% (n = 360,000); Potency, µM (series often up to 46.1 µM), without a hit: at the highest dose activity, negative = toxicity, actives largely listed as cytotoxic; AID 686971; HT-1080 IDH1 knockdown viability, ATP luminescence, 48 h;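 note: potency is the fitted concentration of half-maximal effect; 0% = DMSO wells and -100% = cell-free medium wells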
#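 Viability of IDH1-knockdown HT-1080 fibrosarcoma cells was assessed by CellTiter-Glo after 48 h at 37 °C with titrated compound; concentration-effect curves were classified by fit quality and response size.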
# HepG2 viability – kills HepG2 cells in TGF-b inhibitor counter-screen; HepG2 CAGA-GFP viability, ATP luminescence, 18 h; Potency, µM (top dose mostly 46.1 µM), without a hit: at the top dose activity change, negative = cytotoxicity, usual class: cytotoxic; actives 0.76% (n = 410,000); note: potency is the fitted concentration of half-maximal effect
#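 CellTiter-Glo luminescence gave cytotoxicity after 18 hours at 37 degrees C. The cells were HepG2 CAGA-GFP in 1% FBS DMEM, stimulated with 500 pg/mL TGF-beta after compound addition. %Activity was normalised to no-cell wells (complete cell-killing) and DMSO (no toxicity), and curves were fitted and classified.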
# TGFb SMAD3 inh – inhibitors of TGF-b signaling; HepG2 CAGA-GFP TGF-b/SMAD3 reporter, GFP fluorescence, 18 h; TGF-beta stimulated, 500 pg/mL final; Potency, µM (top dose mostly 46.1 µM), for inactives: top-dose activity, negative = inhibition, hits mostly inhibitors; actives 1.2% (n = 410,000); AID 588855; note: potency is the fitted concentration of half-maximal effect; % is set by controls: 0 for no effect and ±100 for the full control effect; nearly all actives have a fitted effect of over 65% in size
#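 Smad-responsive CAGA-GFP expression was quantified in HEPG2 cells exposed to compounds and 500 pg/mL final TGF-beta for 18 h at 37 degrees C; unstimulated wells defined full inhibition.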
# IL-1B inflam inh – blocks inflammasome-driven IL-1 beta release | activity change, % at 57.5 µM | AID 743279 | actives 4.7% (n = 360,000) | THP-1 LPS/ATP IL-1B secretion, AlphaLISA, 16 h; stronger effect = lower value; in the data active = activity change below about -50%; inconclusive = mostly about -30% to -49%; note: % is set by controls: 0 for no effect and ±100 for the full control effect
#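 Secreted IL-1B measured by AlphaLISA bead assay after 16 h compound exposure of THP-1 cells; compounds (final up to 57.5 uM) added 1 h before LPS (250 ng/mL) and ATP (1.25 mM) stimulation; lower signal means less secretion.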
# Giardia killer – kills Giardia lamblia | Giardia lamblia trophozoite viability | activity change, % at 7.66 µM, hits read low | actives 0.15% (n = 340,000); in the data active = activity change below about -80%; inconclusive = between about -30% and that limit;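 note: parasites exposed to compound for two days anaerobically before the ATP read; % is set by controls: 0 for no effect and ±100 for the full control effect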
#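 Viability, read as ATP luminescence: trophozoites at 100 cells/well, compound added, 48 hrs anaerobic at 37 deg C, then 15-30 min room-temperature development before reading.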
# The depositor's hits bear a star; ? = inconclusive; / = not tested or not shown; [ ] = remark or other dose. Unless noted, calls come from the whole dose curve; as a rule, active = well fitted curve in the direction sought with a large enough effect; inconclusive = small, poorly fitted or top-dose-only effect, or another doubt; inactive = no such curve, though single readings can be large; an effect the other way counts as inactive or inconclusive.
SMILES,HT1080NT lethal,HT1080 IDH1KD tx,HepG2 viability,TGFb SMAD3 inh,IL-1B inflam inh,Giardia killer
Cc1ccc(-c2cc(C(=O)N3CC(C)OC(C)C3)c3ccccc3n2)o1 (stereo unspecified),-3%,-14%,-42%,-1%,-8,-5
COc1cc(C(=O)OCC(=O)NC2CCCC2)cc(NC(=O)c2ccco2)c1OC,5%,13%,-7%,22%,23,8
CC(=NNC(=S)N1CCCCCC1)c1cccc2cccnc12,-8%,?,14%,2.2µM*,-101*,-2
COC(=O)CCN(C(C)=O)c1ccc(N)cc1,5%,12%,3%,7%,24,16
Cc1ccc(Cn2nnnc2CN2CCC(O)(c3ccc(F)cc3)CC2)cc1,-2%,0%,-17%,-14%,-4,2
COC(=O)[C@]12CCCCC=C1N(Cc1ccc(Cl)cc1Cl)C(=O)[C@H](CC(=O)NCCc1ccccc1OC)C2,?,?,/,/,-61*,/
Cc1cc(N2CCCCC2)nc(NCc2ccccc2)n1,-16%,?,-5%,?,-99*,-5
O=C(N/N=C/c1cccc([N+](=O)[O-])c1)c1c[nH]c2ccccc12,-14%,-7%,-27%,-9%,-12,-2
CCCCn1c(N)c(N(CCC(C)C)C(=O)COC(=O)c2cccnc2Cl)c(=O)[nH]c1=O,0%[9.24 µM],0%,-13%,-1%,0,22
Cc1ccc(S(=O)(=O)NCCC(=O)N2CCN(c3cccc(Cl)c3)CC2)cc1C,-3%,-1%,1%,?,-1,1
CCCN1CCN(C(=O)c2oc3ccccc3c2NC(=O)C2CC2)CC1,16%,1%,5%,-3%,10,-3
COC(=O)c1cccc(COC(=O)c2ccc(CS(=O)(=O)c3ccc(C)cc3)cc2)c1,2%,-15%,-19%,-4%,41,-1
O=S(=O)(Cc1ccccc1)Nc1cccc(F)c1,3%,10%,0%,-8%,-3,12
COc1ccc(/C=C/C(=O)Nc2ccc3nc4c(c(Nc5ccc(OC)c(OC)c5)c3c2)CCCC4)cc1,/,/,5µM*,4.5µM*,/,/
Cc1nn(C(C)C(=O)NCc2ccccc2Cl)c(=O)c2c1sc1ccccc12 (stereo unspecified),-2%,-3%,-17%,0%,6,9
Nc1ccccc1Nc1cc(-c2ccccc2)nn1-c1ccccc1,-5%,-12%,-16%,?,-9,14
Fc1ccc(NC(=S)NN=C2CCCCCC2)cc1,8.9µM*,10µM*,-36%,?,3,-8
O=C(c1cn(-c2ccccc2)nc1-c1cccs1)N1CCOCC1,-3%,-8%,-28%,-2%,-5,-1
O=C(NCCc1nc(-c2ccccc2)cs1)c1ccc(Br)cc1,-12%,-1%,-2%,-17%,-77*,-9
CC(=O)Nc1ccc(S(=O)(=O)N2CCC(c3nc4c(nnn4Cc4ccccc4Cl)c(=O)[nH]3)CC2)cc1,-27%,-16%,-10%,4%,-51*,22
O=C(c1ccccc1)c1ccc(OCC(O)CNCc2ccc(Cl)cc2)cc1 (stereo unspecified),-10%,-14%,-90%,?,-60*,11
Cc1ccc(NC(=O)C2C3CC4OC(=O)C2C4C3)cc1Cl (stereo unspecified),11%,8%,5%,-3%,16,-6
COc1ccc(CN2c3c(Br)cccc3C(=O)CS2(=O)=O)cc1,23µM*,?,-34%,?,-4,-6
